Compounds with a hit are over-represented: about 3.5% of the library has one in this group of screens.
MITF inh: MITF inhibitors, primary screen, biochemical, AlphaScreen, human | AlphaScreen MITF homodimerization, bead proximity signal | 0.91% of 650,000 active | inhibition, % at 2.6 µM; in the data active means inhibition above about 50%;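 further: 0% = vehicle wells with protein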
FBW7 act: FBW7 E3 ligase activators, primary screen, biochemical, AlphaScreen, human. AlphaScreen FBW7–phospho-cyclin E peptide binding, activator screen. F-box/WD repeat-containing protein 7 (Homo sapiens), Q969H0. 0.13% of 650,000 active. normalized activity (activation), % at 26.1 µM; in the data active means normalized activity above about 1.9%;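 further: purified mutant Fbw7 with reduced substrate affinity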
TEAD-YAP inh: TEAD-YAP interaction inhibition, primary screen, TEAD-YAP interaction inhibitor project, luminescence, HEK-TIYL cells | TEAD-Gal4/YAP UAS-luciferase luminescence | inhibition, % at 9.12 µM | 1.4% of 640,000 active; in the data active means inhibition above about 32%;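 further: 0% = median of test compound wells and 100% = reference inhibitor wells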
GPR151 activ: activators of human GPR151, primary screen, cell-based, PathHunter beta-arrestin, luminescence. G-protein coupled receptor 151 (Homo sapiens), Q8TDV0. PathHunter beta-arrestin GPR151 cells. activation, % at 11.2 µM. AID 1508602, 2020. 1% of 650,000 active; in the data active means activation above about 4.9%;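 further: 0% = median of compound wells and 100% = cells with positive control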
Target sequence (Q8TDV0 whole entry, looked up): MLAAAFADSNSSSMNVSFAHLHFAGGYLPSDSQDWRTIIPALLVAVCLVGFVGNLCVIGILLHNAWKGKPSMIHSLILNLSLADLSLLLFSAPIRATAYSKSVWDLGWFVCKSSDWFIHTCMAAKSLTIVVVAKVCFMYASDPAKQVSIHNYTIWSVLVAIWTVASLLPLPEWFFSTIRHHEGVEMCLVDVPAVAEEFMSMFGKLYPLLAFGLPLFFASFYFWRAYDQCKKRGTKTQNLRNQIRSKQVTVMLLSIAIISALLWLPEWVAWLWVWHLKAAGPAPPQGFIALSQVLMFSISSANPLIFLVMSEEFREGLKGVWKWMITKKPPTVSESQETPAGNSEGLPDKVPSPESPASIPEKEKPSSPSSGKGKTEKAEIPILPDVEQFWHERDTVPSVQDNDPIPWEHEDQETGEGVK
GPR151 conf act: GPR151 activators, triplicate retest, confirmation, cell-based, PathHunter beta-arrestin, luminescence. shares compounds with GPR151 activ. GPR151 PathHunter beta-arrestin cells, 90 min; % of EA-reagent control over plate median. activation, % at 11.2 µM. 6,700 tested, under 10 active;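 active means mean percent activation across replicates above the confirmation screen cutoff of 4.91%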
GPR119 counter: GPR119 activators in beta-arrestin cells, counter-screen for GPR151 activator project, cell-based, PathHunter beta-arrestin, luminescence, triplicate | shares compounds with GPR151 activ | 90 min; 0 = compound-well median, 100 = enzyme-acceptor control | activation, % at 11.2 µM | 0.3% of 6,700 active;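 active means mean percent activation in the counterscreen above 29.09%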;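 further: counterscreen on off-target GPR119 to flag nonselective hits from the GPR151 activator screen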
* hit, by the source's call; / = not tested or not shown.

SMILES	MITF inh	FBW7 act	TEAD-YAP inh	GPR151 activ	GPR151 conf act	GPR119 counter
C=CCNCCC1CCC(=O)N1Cc1cn2c(C)csc2n1 (centres undefined)	22.1	0.9	-7.0	12.3*	0.2	6.8
COc1cc(-c2cnc(NCC(C)C)c3nccn23)cc(OC)c1OC	18.8	0.5	4.2	1.6	/	/
OC(COc1ccccc1)CN1CCN(Cc2ccc3c(c2)OCO3)CC1 (centres undefined)	15.1	0.1	7.8	8.4*	-1.0	-8.5
CC(=O)NC1=NC(=O)/C(=C/c2ccc(-c3ccc(C)c(Cl)c3)o2)S1	-6.3	0.0	-1.0	5.3*	0.6	7.5
Cc1ccccc1C(=O)n1cnc2cc([N+](=O)[O-])ccc21	-259.3	-0.2	7.2	7.1*	0.7	-1.3
Cc1ccc([N+](=O)[O-])c(OCCCN2CCN(Cc3ccccc3)CC2)c1	44.1	-0.3	-5.8	0.7	/	/
N#Cc1ccc(C(=O)Nc2ccccc2N2CCCC2)c(F)c1	0.9	-0.1	-4.5	13.8*	0.4	6.3
Cc1[nH]c2ccccc2c1C(=O)COC(=O)CNC(=O)c1ccc(Br)o1	-11.5	0.0	-1.2	4.4	/	/
Cc1ccc2c(c1)-c1c(cnn1CC(=O)N(C)c1ccccc1C)CO2	1.5	-0.1	12.6	7.1*	-0.3	-4.3
COc1ccc(Cl)cc1NC(=O)CN1CCC(n2nnc3ccccc32)CC1	14.4	-0.1	-23.0	5.3*	-0.1	-2.2
CCOc1cc(-c2nc3sc4c(c3c(=O)[nH]2)CCCC4)ccc1OCc1ccccc1F	-0.7	-0.1	-7.0	5.5*	0.7	-8.3
CC(=O)Nc1cccc(Oc2nnc(-c3ccc(C)cc3)c3ccccc23)c1	-7.7	0.0	2.1	-0.2	/	/
Clc1ccc(-c2cnc3ccc(NCCc4ccccn4)nn23)cc1	17.9	0.9	28.9	0.7	/	/
O=C(Nc1nc2c(s1)CCc1ccccc1-2)C1CCCO1 (centres undefined)	-12.7	0.1	-10.6	0.0	/	/
C[C@@H]1CN(c2nncc(-c3cccc(C(F)(F)F)c3)n2)C[C@H](C)O1	13.5	0.0	0.2	-1.4	/	/
Cc1ccc2c(Cn3cc(C(F)(F)F)cc(Cl)c3=O)cc(=O)oc2c1	-7.6	-0.2	-2.8	7.6*	-0.7	-7.2
CCOc1ccc(NC(=O)CN(C2CCCCC2)S(=O)(=O)c2ccccc2)cc1	-14.5	-0.2	2.2	6.0*	0.0	14.1
COc1ccc2c(c1)O[C@H](c1ccc3c(c1)OCO3)C(OC(=O)N[C@H]1CCCc3ccccc31)C2=O (some centres undefined)	-20.6	0.1	/	5.3*	0.1	4.5
CCOC(=O)c1c(C)nc2c(c1C)/C(=N/O)CC(C)(C)C2	3.7	0.2	-1.1	5.0*	-0.5	-10.6
CN(C)c1cccc(Nc2cc(Nc3ccc(N4CCOCC4)cc3)ncn2)c1	0.8	-0.2	-8.5	5.2*	-0.1	17.7
N#Cc1ccc(NC(=O)COC(=O)c2ccccn2)cc1	9.1	-1.0	4.2	0.9	/	/
C/C(CC(=O)Nc1ccc(N(C)C)cc1)=N\NC(=O)C(=O)Nc1ccccc1	8.0	0.0	-19.1	-0.3	/	/
CC(=O)Nc1ccc(NC(=O)CSc2nnc(-c3ccncc3)n2C)cc1	-7.5	0.2	4.3	-0.8	/	/
COC(=O)CCC(=O)Nc1ccccc1NC(=O)CCC(=O)OC	4.9	-0.1	-0.1	5.0*	0.3	10.2
N#CCOc1ccc2c(=O)c(Oc3ccccc3Cl)coc2c1	8.3	0.0	7.5	5.6*	0.7	18.9
COc1ccc(/C(C)=N\OCc2nc3c4c5c(sc4ncn3n2)CCCC5)cc1	-5.3	-0.1	1.8	0.1	/	/
